The record followed here is the supplement of paper PMC6555819.

This assay deals with VDR:RXRa (NR concentration 270 nM, RXRa partner concentration 90 nM). In words: PBM binding z-score (relative to random genomic background probes); higher = stronger binding; sequences stand for … in GC…GCGATTGACAGCGTAGAATGAAGG
As for the experimental part:
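Protein-binding microarray (Agilent 4x180K custom design, double-stranded 60-nt probes: 5' GC cap, 34-nt variable region, 24-nt constant primer region; full probe sequence given). Purified or IVT nuclear receptor:RXRα heterodimers (3:1 NR:RXRα, mostly 270:90 nM) or homodimers were incubated for 1 h in PBS with 2% milk and no ligand, then detected with Alexa488 antibodies. Fluorescence from o1-orientation probes (~5 replicates averaged) was converted to z-scores against 500 random hg19 background probes. Variable regions are seed direct-repeat (DR0–DR5) sites, all their single-nucleotide variants and half-site ablations.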
TCTATTAGTCGATTAGGGCAACCGAAACAGCGGA had a PBM binding z-score of 0.568.

The sequence TCTCGGAGGACACGAAAGGTCAGAGCTCGACATC showed a PBM binding z-score of 3.28.

Take CCGATTGGGGCAGAAAGGTTACCATACCATCCGG: the PBM binding z-score was found to be 0.707.

Consider ATCGAAAGGTCGACGAGGTGTGTATACACCGTTT, for which the PBM binding z-score was 3.81.

TCTCTGAGGACACGAAAGGTCAGAGCTCGACATC: the PBM binding z-score was 3.54.

As to CAGACTGGGGCATAAGGTTACCATAAGCCAGCCC, the PBM binding z-score is 0.497.

Consider ATCTCTAGGTAAAGATAGTTCAGAGAATGCAAAT, for which the PBM binding z-score was 0.478.

Consider CAAACTAGGTCAAAGGTCAAAGTCGAGCCAACCA, for which the PBM binding z-score amounted to 6.72.

The sequence CCTCGGAGGACCACAGGAGGTCAGAGCTGCCAGA displayed a PBM binding z-score of 1.43.

Sequence CCTACTGGGCCATTCAGACGTCATTGATCATATG returned a PBM binding z-score of -0.521.

Turning to CGAACTAGGTCATCCAGGACAGCGAATACATTGA, the PBM binding z-score was 4.63.

CCAGACAGGTGAAAGGTAGCTCAGTCTGGTACGC showed a PBM binding z-score of -0.089.

TCTAGTTGGTCACGGTGGTCACACACGACGGGTA showed a PBM binding z-score of 0.961.

The sequence CGAACCAGGTCATCCAGGACAGTGAATACATTGA displayed a PBM binding z-score of 5.42.

ATCGAAAGATCGTGAGGTGAGTATACAGAAAGGC: the PBM binding z-score is -0.0654.

Take CGAACTAGGTCATTGACGGGACAGTGAATAGTAA: the PBM binding z-score is 1.86.

The sequence TCATATAGGTAAACAGGTGAAAGGCCGTAAGTTA came in with a PBM binding z-score of 0.988.

Regarding CGTCCAAGGTCAATGCTAGGTCTGTGAAAGCATT, the PBM binding z-score is 3.76.

Take ATATGTAGGTTAGCTGTGGTCATTCAGACTAGGC: the PBM binding z-score amounted to 0.859.

ATGTCTAGGTAAGACTCAGTTCAGTGAAGAACGC: the PBM binding z-score was found to be 0.683.

As for ATCGAAATGTCGAAGGTGAGTATACCCACCCGAA, the PBM binding z-score was -0.0982.

CGTCAAAGCTCAAGGTAACGTAACAGAAAGCAGC: the PBM binding z-score was -0.278.

Turning to TCTATTAGTTGACGGGCAACCGACGAGTCCGTTT, the PBM binding z-score stood at 0.671.

TAGCGTAGGTCAGATCGGGCCAGTATACGCTATA returned a PBM binding z-score of 0.856.

Turning to TCTTGTAGATCAAGCAGGTTATGAAAGCCTGAGT, the PBM binding z-score came out at 0.521.

Consider CATACAGGGTCAGCTAGGCGAGAGTAGGGACGGC, for which the PBM binding z-score turned out to be 2.57.

Sequence AGAATTAGGTTACCAAAGATCAGGGAAACGCTTG registered a PBM binding z-score of 0.204.

Turning to ATCTCTAGCTAACCAAGTTCAGTGAATGCCGAAC, the PBM binding z-score stood at 1.42.

Take ATCTCTAAGTAAAGTTCAGTGAAAGATCGATAGA: the PBM binding z-score was determined as 1.67.

GCTAGTTGGCCAGTAAAAGGTCACACACCGGTCG showed a PBM binding z-score of 3.73.

Regarding CCAGACAGGTGAGAAGGGAACTCAGCCTCGATTA, the PBM binding z-score is -0.443.

TCTATTAGATGATTAGGGCAACCGAAACAGCGGA showed a PBM binding z-score of 0.44.

Sequence GCTAGCATGCCATTTGGGTCACTCAATGACGGGC returned a PBM binding z-score of 0.372.

Consider ACAGACAGGTGAGTGAAGGTAATTCAGCTGGACG, for which the PBM binding z-score was -0.394.

Take CCCTACGGGTCAAGGTTATAGCACGGGTGGTACG: the PBM binding z-score was determined as 3.26.

TCTTGTAGATCAAAGGTTAAGAAGGCCGAAGCCT showed a PBM binding z-score of 2.65.

Regarding CAAACTAGCTCAAGGTCAAAGTCGGTTTGTGCCA, the PBM binding z-score worked out at 4.51.

In turn, AATACAGGGTCATAGTAGGCCAGAGTACGCACAG had a PBM binding z-score of 4.63.

In the case of CAAACTGGGTCAAGAGGTCAAAGTCCGCTTCCCG, the PBM binding z-score is 6.19.

As to AGCCAAAGTTCACTAGGTAACGTAAGATTCAGCT, the PBM binding z-score was determined as 3.41.
